The values below come from ChEMBL document CHEMBL3433997, “St. Jude Leishmania screening dataset” (2016).

Broadly, the inhibition is the change of the read-out against control, counted positive when it falls.

Holding throughout (type): functional
The target of assay [1] is Solute carrier family 2, facilitated glucose transporter member 1 (Homo sapiens) (UniProt P11166). The assay can be described thus: ST_JUDE_LEISH: Cytotoxicity at 2uM final concentration against transgenic Leishmania Mexicana promastigotes LmGLUT1 that are glucose transport deficient and complemented with the human glucose transporter GLUT1. Activity is measured by DNA content using SYBR green in vitro.
Sequence of Solute carrier family 2, facilitated glucose transporter member 1 (Homo sapiens) (P11166 whole entry): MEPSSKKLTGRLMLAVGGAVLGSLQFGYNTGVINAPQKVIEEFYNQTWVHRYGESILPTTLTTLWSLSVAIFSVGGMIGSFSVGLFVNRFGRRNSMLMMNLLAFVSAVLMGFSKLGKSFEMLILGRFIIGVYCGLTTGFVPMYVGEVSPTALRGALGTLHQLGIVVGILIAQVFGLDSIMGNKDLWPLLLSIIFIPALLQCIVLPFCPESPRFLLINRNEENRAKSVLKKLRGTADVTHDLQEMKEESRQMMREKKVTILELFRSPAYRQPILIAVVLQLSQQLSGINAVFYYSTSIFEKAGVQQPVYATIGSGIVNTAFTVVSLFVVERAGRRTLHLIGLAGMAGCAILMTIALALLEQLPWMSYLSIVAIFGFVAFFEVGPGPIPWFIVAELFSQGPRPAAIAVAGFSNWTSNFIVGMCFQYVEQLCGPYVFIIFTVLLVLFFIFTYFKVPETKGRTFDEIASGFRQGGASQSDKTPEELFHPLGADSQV

Assay [2] addresses Hexose transporter 1 (Plasmodium falciparum) (UniProt O97467). The assay can be described thus: ST_JUDE_LEISH: Cytotoxicity at 2uM final concentration against transgenic Leishmania Mexicana promastigotes LmPfHT that are glucose transport deficient and complemented with the Plasmodium falciparum hexose transporter. Activity is measured by DNA content using SYBR green in vitro.

Assay [3] addresses Glucose transporter (Leishmania mexicana) (UniProt O61059). The assay can be described thus: ST_JUDE_LEISH: Cytotoxicity at 2uM final concentration against transgenic Leishmania Mexicana promastigotes LmGT2 that are glucose transport deficient and complemented with the L. Mexicana glucose transporter 2. Activity is measured by DNA content using SYBR green in vitro.

`COc1ccc(Cn2c(Nc3cccc(C(F)(F)F)c3)nc3cc(C(=O)NC(C)C)cnc32)cc1Cl`: the inhibition amounted to 10.3% in assay [1], 9.69% in assay [2] and 10.9% in assay [3].
For `CCC(C)c1ccc(NC(=O)Nc2ccnc3ccccc23)cc1` (stereo unspecified), the inhibition in assay [1] was 2.93%; in assay [2] it was 6.23%; in assay [3] it was 2.25%.
As to `COc1cccc2c(N/N=C/c3ccccc3[N+](=O)[O-])ccnc12`, the figures for the inhibition in assay [1], in assay [2] and in assay [3] were 4.82%, 5.71% and 3.87%, respectively.
Regarding `CCCCN(CCCC)CCNC(=O)c1cc(OC(F)(F)F)ccc1O`, the inhibition in assay [1] is 1%; in assay [2], 0.8%; in assay [3], 0.03%.
In the case of `O=C(CCN1CCCCC1)Nc1ccc(Nc2nccc(NCC(O)c3ccccc3)n2)cc1` (stereo unspecified), the inhibition was -1.33% in assay [1], -1.09% in assay [2] and -2.39% in assay [3].
Turning to `COc1ccc(C=C2SC(=N)N(c3ccccc3OC)C2=O)cc1`, the inhibition was determined as 6.44% in assay [1], 5.54% in assay [2] and 6.86% in assay [3].
Turning to `Oc1ccc2nc(NCCCc3ccccc3)nc(NCCCc3ccccc3)c2c1`, the inhibition is 28.4% in assay [1], 20.7% in assay [2] and 11.1% in assay [3].
With `COc1ccccc1C1CN(Cc2coc3ccccc3c2=O)Cc2ccccc2O1` (stereo unspecified), the values for the inhibition in assay [1], in assay [2] and in assay [3] were 0.38%, 0.56% and 0.45%, respectively.
Consider `c1ccn2c(-c3ncnc(NCc4ccc5c(c4)CCO5)n3)cnc2c1`, for which the inhibition in assay [1] was 1%; in assay [2] it was 1.45%; in assay [3], 0.24%.
The matching figures for `C=CCOc1ccc2ccccc2c1CNCCCCCCNCc1c(OCC=C)ccc2ccccc12`: 4.33%, 5.37% and 1.05%.
Consider `CCCCNC(=N)c1ccc(OCCCCCOc2ccc(C(=N)NCCCC)cc2)cc1`, for which the inhibition is 5.34% in assay [1], 2.05% in assay [2] and -0.11% in assay [3].
Consider `COc1cc(Cc2cnc(N)nc2N)cc(OCCCCCC(N)=O)c1OC`, for which the inhibition in assay [1] is -0.36%; in assay [2], -2.79%; in assay [3], 1.17%.
The matching figures for `CC(C)(C)SCC(O)Cn1c2ccc(Br)cc2c2cc(Br)ccc21` (stereo unspecified): 2.07%, 0.65% and -0.28%.
The matching figures for `CCOCCCNc1nc2cc(OC)c(OC)cc2c2nc(-c3ccccc3)nn12`: 1.59%, 2.14% and -2.64%.
The matching figures for `COc1cc(NC(=O)c2c(-c3c(Cl)cccc3Cl)noc2C)c(OC)cc1Cl`: 3%, 4.65% and 3.12%.
For the compound `CCCN(CCC)C(=O)c1cc(C(=O)N[C@@H](Cc2ccccc2)[C@H](O)CNCc2cccc(C(F)(F)F)c2)cc(N2CCCCS2(=O)=O)c1`, the inhibition in assay [1] was -1.33%; in assay [2], -0.49%; in assay [3], -0.16%.
The corresponding values for `Cc1ccc2[nH]c(C)cc(=NN=Cc3ccc(Cl)cc3)c2c1` are -0.11%, 0.61% and -1.26%.
`CCc1cccc(NC(=O)/C=C/c2ccc3c(c2)CN(C)CC3)c1`: the inhibition in assay [1] is 4.53%; in assay [2], 2.31%; in assay [3] it was 10.2%.
The corresponding values for `Cc1cccc2nc(-c3cccc(-c4cccc(C(=O)NCCc5cn(C)cn5)c4)c3)[nH]c12` are -0.8%, -0.53% and 0.89%.
Turning to `CCN(CCCN1CCCCC1)c1cc(C)nc(Nc2ccc(C)c(Cl)c2)n1`, the figures for the inhibition in assay [1], in assay [2] and in assay [3] were 3.02%, 2.33% and 1.16%, respectively.
Turning to `CCOc1ccc(S(=O)(=O)N(C)c2ccc(OCC(=O)Nc3nccs3)cc2)cc1`, the inhibition is 5.83% in assay [1], 0.61% in assay [2] and 1.43% in assay [3].
The corresponding values for `CC(=O)Nc1ccc(C(=O)N2CCN(c3ccnc4cc(Cl)ccc34)CC2)cc1` are 1.26%, -0.89% and -0.23%.
Take `COc1cc(C)nc2ccc(NC(=O)Nc3ccc([N+](=O)[O-])cc3C)cc12`: the inhibition amounted to 3.91% in assay [1], 2.99% in assay [2] and 3.97% in assay [3].
Regarding `O=C(Nc1ccc(Cn2ncc(N3CCCNCC3)c(Cl)c2=O)cc1)Nc1cccc(SC(F)(F)F)c1`, the figures for the inhibition in assay [1], in assay [2] and in assay [3] were 0.84%, 1.25% and 0.05%, respectively.
Regarding `Cc1c(C(=O)Nc2cc(Sc3ccc(F)cc3)cc([N+](=O)[O-])c2)sc2ncn(Cc3ccccc3F)c(=O)c12`, the inhibition in assay [1] was determined as 9.44%; in assay [2], 9.11%; in assay [3], 8.4%.
With `Cn1nc(C(F)(F)F)c(-c2ccc(Br)cc2)c1NC(=O)Nc1ccc(F)cc1F`, the results for the inhibition in assay [1], in assay [2] and in assay [3] were 1.12%, 1.19% and 1.25%, respectively.
Regarding `Cc1ccc(-c2csc(C)n2)c(C)c1`, the results for the inhibition in assay [1], in assay [2] and in assay [3] were 1.21%, 2.19% and 2.4%, respectively.
Take `CC(C)(CNCc1cccc(Oc2cccc(C(F)(F)F)c2)c1)c1nc(-c2ccnc(N)n2)c(-c2ccc(Cl)c(O)c2)[nH]1`: the figures for the inhibition in assay [1], in assay [2] and in assay [3] were 6.03%, 6.79% and 7.44%, respectively.
The matching figures for `COc1ccc(N2CCN(CCCCNC(=O)c3ccc(NC(=O)c4cccc(Cl)c4)cc3)CC2)c(OC)c1`: 3.81%, 0.48% and 4.97%.
The corresponding values for `COc1cc(CNC2Cc3ccccc3C2)ccc1Oc1ccc2nc[nH]c2c1` are 2.66%, 0.67% and 0.95%.
As to `O=C(Nc1ccc(C(F)(F)F)cc1)NC1CCN(c2ccnc3cc(Cl)ccc23)CC1`, the results for the inhibition in assay [1], in assay [2] and in assay [3] were 6.47%, 6.26% and 4.68%, respectively.
`CCN1CCC(N(Cc2ccc(-c3ccc(C(F)(F)F)cc3)cc2)C(=O)Cn2c(CCc3cccc(F)c3F)nc(=O)c3ccccc32)CC1`: the inhibition in assay [1] was 1.25%; in assay [2], 2.57%; in assay [3], 3.43%.
In the case of `Cc1ccc(Cc2c(N)nc3nc(N)nc(N)c3c2C)cc1`, the values for the inhibition in assay [1], in assay [2] and in assay [3] were 4.96%, 8.67% and 6.55%, respectively.
Consider `COc1cc(-c2ccc(-c3cnc(N)nc3OC)[nH]2)cc(OC)c1OC`, for which the figures for the inhibition in assay [1], in assay [2] and in assay [3] were 5.61%, 5.42% and 2.7%, respectively.
With `O=C(Nc1ccc(OC2CCN(Cc3ccc(F)cc3)C2)cc1)c1cccs1` (stereo unspecified), the inhibition in assay [1] is -3.81%; in assay [2], -1.65%; in assay [3], -0.11%.
The corresponding values for `Cc1ccc(/C=C/C(=O)NC2CCC(N3CCC(c4ccccc4C)CC3)CC2)cc1F` (stereo unspecified) are 15.1%, 17.5% and 13.7%.
Consider `Cc1ccccc1OCCCc1c(C)nc(N)nc1N`, for which the inhibition in assay [1] was found to be 3.68%; in assay [2], 9.06%; in assay [3] it was 0.82%.
